Experiment [1] can be described thus: Cellular Toxicity (caspase-3) H-4-II-E (AID 663).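 Also: cells exposed to compound for 16 hr before readout.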 The method in brief:
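Rat hepatoma H-4-II-E cells (1500/well) plated 5 hr, then exposed to compound titrations for 16 hr at 37 °C. Caspase-Glo 3/7 luminescence read after 20 min at RT; data normalized to DMSO and 100 uM tamoxifen, AC50 from Hill fits.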

The nature of experiment [2]: Cellular Toxicity (caspase-3) Hek293 (AID 664).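 Also: cells exposed to compound for 16 h at 37 °C before readout.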 The method in brief:
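Activation of caspase-3/7 is measured as increased luminescence from cleaved peptide-aminoluciferin substrate in HEK293 cells treated 16 hours at 37 °C. AC50 values come from Hill-equation fits of concentration-response data.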

Experiment [3] can be described thus: Cellular Toxicity (caspase-3) N2a (AID 665).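 Also: compound exposure lasted 16 h at 37 °C before readout.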 The method in brief: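 Plated mouse neuroblastoma N2a cells received titrated compounds for 16 h in complete medium. Caspase activity was then detected with a peptide-aminoluciferin luminescent reagent.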
Experiment [4] can be described thus: Cellular Toxicity (caspase-3) NIH 3T3 (AID 666).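 Also: caspase signal read after 16 h compound exposure.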 Summed up: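 Concentration-response qHTS in NIH 3T3 mouse fibroblasts scores caspase-3/7 activation as rising luminescence after 16 hr compound exposure. Signals are scaled between DMSO-only and 100 uM tamoxifen.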
Experiment [5] can be described thus: Cellular Toxicity (caspase-3) Renal Proximal Tubule (AID 667).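 Also: cells exposed to compound for 16 hours at 37 °C before detection.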 Summed up: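 Caspase 3/7 activation measured by luminescent aminoluciferin release in primary rat proximal tubule cells after 16 hr compound exposure at 37 °C. AC50 from Hill-fitted concentration-response, scaled between DMSO and 10 uM staurosporine.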
Experiment [6] addresses Guanine nucleotide-binding protein G(i) subunit alpha-1 (Homo sapiens) (UniProt P63096). Nature of the experiment: qHTS Assay for Inhibitors of RGS12 GoLoco Motif Activity (Green Fluorophore) (AID 879).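 Also: negative values mean loss of peptide binding seen as reduced polarization.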 Summed up: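 Fluorescence polarization assay: 50 nM Gαi1 with 10 nM FITC-labeled RGS12 GoLoco peptide in 10 mM Tris pH 7.5, 150 mM NaCl, 0.1 mM GDP, 0.05% NP40, 10 min at room temperature with compound.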
In general terms: qHTS replaces the single test concentration by a dilution series.

Experiment [7] addresses Cytochrome P450 2C9 (Homo sapiens) (UniProt P11712). Nature of the experiment: qHTS Assay for Inhibitors and Substrates of Cytochrome P450 2C9 (AID 883). Also: nearly all actives have a fitted effect of over 60% in size. The method in brief: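 10nM CYP2C9 + 100uM Luciferin-H (=KM), 25mM KPO4; cpd 10 min 37C; NADPH regen, 60 min 37C; stop/detect with P450 Glo-Buffer 20 min; luminescence. Norm. to 57uM sulphaphenazole as full inhibition.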

Experiment [8] concerns the target Cytochrome P450 3A4 (Homo sapiens) (UniProt P08684). Nature of the experiment: qHTS Assay for Inhibitors and Substrates of Cytochrome P450 3A4 (AID 884). Also: series mostly up to about 57 µM; nearly all actives have a fitted effect of over 50% in size. Summed up: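 20 nM human CYP3A4 with 25 uM Luciferin-PPXE (at KM) in 200 mM KPO4, preincubated 10 min with compound; NADPH regeneration started a 60 min RT reaction. Luciferin detected by luminescence, normalized to 57 uM ketoconazole as full inhibition.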

The target in experiment [9] is Cytochrome P450 2D6 (Homo sapiens) (UniProt P10635). Nature of the experiment: qHTS Assay for Inhibitors and Substrates of Cytochrome P450 2D6 (AID 891). Also: nearly all actives have a fitted effect of over 60% in size. Also: potency is read from the fitted curve at half-maximal effect. Summed up: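 Human CYP2D6 (5 nM) with 30 uM Luciferin-ME EGE (at Km) in 100 mM KPO4, compound preincubated 10 min, then NADPH regeneration system for 60 min at room temperature. Luciferin read by luminescence; normalized to 1.43 uM quinidine.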
Cytochrome P450 2D6 (Homo sapiens), sequence (P10635 whole entry, looked up): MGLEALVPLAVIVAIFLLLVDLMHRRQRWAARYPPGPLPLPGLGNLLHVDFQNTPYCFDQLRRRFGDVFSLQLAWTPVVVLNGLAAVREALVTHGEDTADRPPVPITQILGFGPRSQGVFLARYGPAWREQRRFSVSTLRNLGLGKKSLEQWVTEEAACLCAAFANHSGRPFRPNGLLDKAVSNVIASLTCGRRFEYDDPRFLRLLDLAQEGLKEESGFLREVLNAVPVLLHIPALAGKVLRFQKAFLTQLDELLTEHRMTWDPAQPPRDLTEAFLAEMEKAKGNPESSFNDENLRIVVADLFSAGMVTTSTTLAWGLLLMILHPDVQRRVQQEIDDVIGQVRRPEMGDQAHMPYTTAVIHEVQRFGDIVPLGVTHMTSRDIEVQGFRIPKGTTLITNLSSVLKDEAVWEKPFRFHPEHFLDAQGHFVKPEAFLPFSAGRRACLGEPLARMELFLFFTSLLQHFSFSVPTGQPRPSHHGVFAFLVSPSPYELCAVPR

Experiment [10] is described as follows: Confirmation and Secondary Assay for Modulators of Hemoglobin Beta Chain Splicing at IVS2 654 locus (AID 910).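 Also: HeLa cells stably carrying EGFP split by mutant beta-globin IVS2-654 intron.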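 Also: potency is read from the fitted curve at half-maximal effect; potency of activators that raise GFP signal by restoring correct splicing.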 Summed up: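 HeLa cells stably expressing EGFP interrupted by β-globin IVS2-654 intron, seeded overnight in Opti-MEM/2% FCS, then treated 2 days at 37 °C. Restored splicing read as total peak GFP intensity per well by laser scanning cytometry (488 nm excitation, 500–520 nm emission); 500 nM antisense PNA as control.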

The nature of experiment [11]: qHTS Assay for Identification of Small Molecule Agonists for Thrombopoietin (TPO) Signaling Pathway (AID 917). Summed up: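 Reporter: GpIIb promoter–luciferase in murine Ba/F3 expressing human TPO receptor. Pre-starved of IL-3 overnight; compounds with 26 pM TPO, 24 hrs, 37 C/5% CO2; luminescence read.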
The nature of experiment [12]: Cell Viability - LYMP2-001 (AID 921). Also: nearly all actives have a fitted effect of over 70% in size. Also: potency is read from the fitted curve at half-maximal effect. Summed up: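 Cellular ATP loss read by luciferase luminescence after 24 h compound exposure at 37 C in complete medium. LYMP2-001 lymphoblastoid cells, 2500/well; qHTS concentration-response data fitted with Hill equation for AC50.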
Experiment [13] is described as follows: Confirmation and Secondary Assay for Modulators of Hemoglobin Beta Chain Splicing at IVS2 705 locus (AID 930).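 Also: GFP fluorescence per well restored by corrected splicing of the IVS2-705 intron in EGFP.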 Also: potency is read from the fitted curve at half-maximal effect. Summed up: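 Stable HeLa line with EGFP disrupted by mutant beta-globin intron 2 (705). Overnight attachment, then 2 days of compound at 37C, 5% CO2. Signal: peak GFP intensity summed over objects 5-250 µm.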
Experiment [14] addresses Pyruvate kinase (Leishmania mexicana) (UniProt Q27686). Nature of the experiment: qHTS Validation Assay for Inhibitors of Leishmania Mexicana Pyruvate Kinase (AID 945). The method in brief:
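Mutant LmPYK (E451W), 0.2 nM, plus 0.5 mM PEP and 0.1 mM ADP in 50 mM imidazole pH 7.2 containing 0.01% Tween 20 and 0.05% BSA. Incubated 1 h at room temperature; luminescence via PKLight, normalized to DMSO.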

Experiment [15] is described as follows: qHTS Assay for Identification of Small Molecule Antagonists for NFkB Signaling Pathway (AID 895; active = well fitted inhibition curve with a large enough effect in the signal ratio, with a control signal flat, not every such curve was filed as active; the % refers to the signal ratio; also: potency is read from the fitted curve at half-maximal effect). Summed up: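 ME-180 NFkB-bla cells (beta-lactamase under NFkB response element), plated overnight, treated with compound then 10 pM TNF alpha (about EC50) for 5 hrs at 37 C. LiveBLAzer FRET read at 460/530 nm emission, 405 nm excitation.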
Experiment [16] has as its target Cytochrome P450 3A4 (Homo sapiens) (UniProt P08684). As to the kind of experiment: qHTS Assay for Activators of Cytochrome P450 3A4 (AID 885). Also: nearly all actives have a fitted effect of over 65% in size. The method in brief: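 Quantitative HTS format: compounds preincubated with 20nM human CYP3A4 and Luciferin-PPXE substrate at KM, reaction started by NADPH regeneration, stopped after 60 min, luciferase luminescence read 20 min later.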

Experiment [17] concerns the target Muscarinic acetylcholine receptor M1 (Rattus norvegicus) (UniProt P08482). As to the kind of experiment: qHTS Assay for Antagonists of Acetylcholine Muscarinic M1 Receptor: Measurement of IP-One Response (AID 944). Also: nearly all actives have a fitted effect of over 75% in size. The method in brief: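 Steps: plate transfected CHO-M1 cells overnight; add test compound, 10 min; add carbachol (200 nM, EC80) in stimulation buffer with LiCl; incubate 30 min; add labelled IP1 tracer and anti-IP1 antibody in lysis buffer; read HTRF after 10 min.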

The target is the same in experiment [18]. As to the kind of experiment: qHTS Assay for Antagonists of Acetylcholine Muscarinic M1 Receptor: Kinetic Measurement of Intracellular Calcium Response (AID 943).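 Also: Fluo-4 calcium signal as peak divided by basal fluorescence over 4 min; series mostly up to about 35 µM; nearly all actives have a fitted effect of over 75% in size.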 The method in brief:
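Intracellular calcium flux, recorded with Fluo-4 in a kinetic plate reader, served as signal; the response to carbachol at EC80 (100 nM final) was taken as maximal over minimal fluorescence after a 10 min compound pre-incubation in rat M1-CHO cells.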

Several values for one entry are separate records, joined by “and”; a condition that tells them apart may be missing. Identical values can stand only once. Results filed as inconclusive are left out. More than one record can exist for a structure, and the calls need not agree. Activity calls are given as the source filed them. Unless noted, calls follow the shape of the dose curve; as a rule, active = well fitted curve in the direction sought with a large enough effect; inconclusive = small, poorly fitted or top-dose-only effect, or another doubt; inactive = no such curve, though single readings can be large; an effect the other way counts as inactive or inconclusive.

Guanine nucleotide-binding protein G(i) subunit alpha-1 (Homo sapiens), sequence (P63096 whole entry, looked up): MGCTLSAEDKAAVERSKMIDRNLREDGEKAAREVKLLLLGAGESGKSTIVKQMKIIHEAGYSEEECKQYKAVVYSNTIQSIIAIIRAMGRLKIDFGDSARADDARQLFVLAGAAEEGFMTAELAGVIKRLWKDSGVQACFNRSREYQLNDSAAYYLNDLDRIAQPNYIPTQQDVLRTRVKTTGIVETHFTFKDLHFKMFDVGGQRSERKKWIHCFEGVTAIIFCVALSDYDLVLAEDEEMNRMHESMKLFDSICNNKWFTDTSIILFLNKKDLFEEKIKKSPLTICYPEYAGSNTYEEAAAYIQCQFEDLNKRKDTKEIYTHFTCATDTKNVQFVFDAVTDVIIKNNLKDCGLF
Cytochrome P450 2C9 (Homo sapiens), sequence (P11712 whole entry, looked up): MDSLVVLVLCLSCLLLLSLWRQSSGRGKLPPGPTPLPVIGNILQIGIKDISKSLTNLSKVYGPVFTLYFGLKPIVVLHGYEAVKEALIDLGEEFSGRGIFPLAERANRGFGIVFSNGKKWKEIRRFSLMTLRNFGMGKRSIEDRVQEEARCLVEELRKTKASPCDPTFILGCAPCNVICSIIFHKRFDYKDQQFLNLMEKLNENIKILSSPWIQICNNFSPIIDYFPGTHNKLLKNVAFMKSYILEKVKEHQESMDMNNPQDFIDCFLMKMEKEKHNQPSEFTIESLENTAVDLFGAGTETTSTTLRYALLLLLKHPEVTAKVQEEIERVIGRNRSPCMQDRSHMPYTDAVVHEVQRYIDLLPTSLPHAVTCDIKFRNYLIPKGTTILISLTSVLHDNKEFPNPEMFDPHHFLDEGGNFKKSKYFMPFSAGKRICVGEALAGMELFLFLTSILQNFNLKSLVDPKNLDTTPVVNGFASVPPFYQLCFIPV
Cytochrome P450 3A4 (Homo sapiens), sequence (P08684 whole entry, looked up): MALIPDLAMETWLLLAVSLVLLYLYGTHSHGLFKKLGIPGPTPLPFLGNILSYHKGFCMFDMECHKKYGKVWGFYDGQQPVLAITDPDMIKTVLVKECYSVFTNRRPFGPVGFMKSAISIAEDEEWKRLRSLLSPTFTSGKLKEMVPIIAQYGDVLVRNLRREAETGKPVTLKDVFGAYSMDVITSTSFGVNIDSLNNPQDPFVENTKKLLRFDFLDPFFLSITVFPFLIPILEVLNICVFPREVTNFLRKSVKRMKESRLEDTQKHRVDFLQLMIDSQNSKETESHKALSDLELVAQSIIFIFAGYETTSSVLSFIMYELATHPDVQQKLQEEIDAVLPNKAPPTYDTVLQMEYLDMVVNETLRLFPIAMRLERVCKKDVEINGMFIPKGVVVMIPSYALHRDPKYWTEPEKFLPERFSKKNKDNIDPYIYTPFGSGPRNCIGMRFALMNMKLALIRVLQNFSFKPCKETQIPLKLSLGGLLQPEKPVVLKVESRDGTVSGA
Pyruvate kinase (Leishmania mexicana), sequence (Q27686 2-499 E452W): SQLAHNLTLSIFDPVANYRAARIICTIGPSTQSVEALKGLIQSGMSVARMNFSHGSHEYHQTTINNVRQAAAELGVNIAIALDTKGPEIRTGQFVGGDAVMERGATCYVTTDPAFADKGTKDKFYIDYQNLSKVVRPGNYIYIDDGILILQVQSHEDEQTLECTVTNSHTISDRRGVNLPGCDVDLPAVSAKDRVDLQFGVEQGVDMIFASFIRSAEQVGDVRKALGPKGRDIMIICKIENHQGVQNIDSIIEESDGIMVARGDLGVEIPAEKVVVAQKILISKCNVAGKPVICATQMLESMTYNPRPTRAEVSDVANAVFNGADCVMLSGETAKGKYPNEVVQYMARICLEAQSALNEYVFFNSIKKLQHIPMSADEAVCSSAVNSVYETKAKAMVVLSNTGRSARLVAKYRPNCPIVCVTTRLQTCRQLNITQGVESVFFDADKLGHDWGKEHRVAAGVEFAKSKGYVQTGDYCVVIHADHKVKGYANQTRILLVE
Muscarinic acetylcholine receptor M1 (Rattus norvegicus), sequence (P08482 whole entry, looked up): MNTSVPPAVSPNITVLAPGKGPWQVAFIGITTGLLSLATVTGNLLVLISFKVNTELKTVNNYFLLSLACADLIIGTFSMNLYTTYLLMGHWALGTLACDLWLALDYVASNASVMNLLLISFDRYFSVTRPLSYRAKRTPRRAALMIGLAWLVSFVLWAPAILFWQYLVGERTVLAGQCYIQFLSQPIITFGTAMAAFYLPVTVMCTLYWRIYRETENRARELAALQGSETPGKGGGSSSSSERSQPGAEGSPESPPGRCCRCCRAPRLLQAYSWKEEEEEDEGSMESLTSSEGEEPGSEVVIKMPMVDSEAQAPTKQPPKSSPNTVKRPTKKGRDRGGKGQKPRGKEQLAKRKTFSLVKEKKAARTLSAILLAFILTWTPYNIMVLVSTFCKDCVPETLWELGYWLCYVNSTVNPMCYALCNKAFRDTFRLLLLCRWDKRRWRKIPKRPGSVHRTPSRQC

For `NC(=O)c1cnccn1`, the molecule was called inactive in experiment [1], in [2], in experiment [3], in experiment [4], in experiment [5] and in experiment [6]. For the same molecule, the molecule was classed as inactive in experiment [11] and in experiment [14]. Moreover, the Potency result in [7], in [8], in experiment [9], in experiment [10], in experiment [12] and in [13] was “inactive” throughout.

As to `Cn1cnc([N+](=O)[O-])c1Sc1ncnc2nc[nH]c12`, the result in experiment [1], in [2], in [3], in [4], in experiment [5] and in experiment [6] was inactive. Moreover, the result in experiment [11] and in [14] was inactive. In addition, in experiment [15], the Potency entry is “inactive”. Moreover, the Potency is 1.58 µM (active) in experiment [10]; 39.8 µM (active) in experiment [12]; “inactive and 2.51 µM (active)” in [13].

Consider `N[C@@H]1CONC1=O`, for which the result in [6], in experiment [16], in experiment [11] and in experiment [14] was inactive. Moreover, the Potency result in [7] is “inactive”.

For `C[C@]12CCC(=O)C=C1CC[C@@H]1[C@@H]2[C@@H](O)C[C@@]2(C)[C@H]1CC[C@]2(O)C(=O)CO`, the call in [6], in experiment [16], in [11] and in [14] was inactive. For the same molecule, the Potency in [15] is 0.0141 µM (active). Moreover, the Potency entry in experiment [17] was “inactive”.

For `C1COC(NC(C2CC2)C2CC2)=N1`, the call in [6], in [16], in experiment [11] and in experiment [14] was inactive. Further, the Potency entry in experiment [7], in [18] and in [17] was “inactive” in each case. The Potency in [9] was 398 nM (active).

For the molecule `O=c1n(CCCN2CCN(c3cccc(Cl)c3)CC2)nc2ccccn12`, the molecule was called inactive in [6], in experiment [11] and in [14]. The Potency entry in [8], in [10], in experiment [13] and in [17] was “inactive” throughout.

Turning to `NC(N)=NC(=O)c1nc(Cl)c(N)nc1N`, the outcome in [1], in experiment [2], in experiment [3], in experiment [4], in experiment [5] and in experiment [6] was inactive. The outcome in experiment [11] and in experiment [14] was inactive. Further, the Potency result in [8], in experiment [15], in [10] and in [13] was “inactive” each time.

`NNCCc1ccccc1`: the molecule was called inactive in [6], in experiment [16], in experiment [11] and in experiment [14]. Moreover, the Potency in experiment [9] was 6.31 µM (active) and 2.51 µM (active). In addition, the Potency result in experiment [10] and in experiment [13] was “inactive” in each case.
